SNCA expr inhib: inhibitors of alpha-synuclein (SNCA) gene expression; HEK-293 SNCA-luciferase knock-in, luminescence, 24 h; Potency, µM (top dose mostly 57.2 µM), for inactives: top-dose activity change, negative = inhibition, usual class: inhibitors; actives 0.17% (n = 140,000);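 note: potency is the fitted concentration of half-maximal effect; plate controls were DMSO cells for no effect and cell-free wells for full effect; nearly all actives have a fitted effect of over 45% in size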
IP6K1 inh: IP6K1 kinase inhibition. Q92551. IP6K1 kinase, ADP-Glo luminescence, 2 h; stronger effect = lower value. activity change, % (series mostly up to about 58 µM). actives 0.81% (n = 140,000). AID 1645851; in the data active = activity change below about -25%; note: % is set by controls: 0 for no effect and ±100 for the full control effect
Target sequence (Q92551 whole entry, looked up): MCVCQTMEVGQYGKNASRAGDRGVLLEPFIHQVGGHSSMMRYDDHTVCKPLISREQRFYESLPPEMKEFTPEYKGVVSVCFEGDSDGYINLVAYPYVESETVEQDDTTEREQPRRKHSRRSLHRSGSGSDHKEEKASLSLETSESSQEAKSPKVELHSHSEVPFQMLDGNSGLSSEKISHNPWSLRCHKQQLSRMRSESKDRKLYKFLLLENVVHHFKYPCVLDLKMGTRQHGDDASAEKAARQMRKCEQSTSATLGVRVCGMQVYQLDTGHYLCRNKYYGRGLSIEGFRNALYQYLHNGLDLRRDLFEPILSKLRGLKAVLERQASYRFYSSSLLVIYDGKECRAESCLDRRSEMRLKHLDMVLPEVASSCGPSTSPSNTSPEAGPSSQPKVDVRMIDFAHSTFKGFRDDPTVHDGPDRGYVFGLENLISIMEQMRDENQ
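ADP-Glo luminescence measures ADP made by human IP6K1 during a 2 h RT reaction with ATP/IP6 (mix at 1.3 mM/130 uM); top library doses 57.5 and 19.1 uM final.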
HEK293 viab: counter-screen for SNCA expression inhibitors: cell viability. HEK-293-SNCA-luc viability, GF-AFC fluorescence, 24 h. Potency, µM (titrated, usually from 57.1 µM), without a hit: top-dose activity change, negative = cytotoxicity, actives largely listed as cytotoxic. actives 0.12% (n = 150,000);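 note: potency is the fitted concentration of half-maximal effect; 0% = DMSO-treated cells and -100% = medium-only wells without cells; nearly all actives have a fitted effect of over 30% in size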
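HEK-293-SNCA-luc cells (1500/well) plated 24 h, then exposed 24 h to a dilution series; GF-AFC added 30 min at 37C, fluorescence 405/540 nm; normalised to medium-only and DMSO wells, Hill fit.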
GPT2 inhibitor: GPT2 alanine aminotransferase inhibition; Q8TD30; Recombinant GPT2, coupled pyruvate oxidase/HRP Amplex Red fluorescence; Potency, µM (top dose mostly 57.7 µM), for inactives: at the highest dose activity change, negative = inhibition, actives largely listed as inhibitors; actives 0.25% (n = 100,000); AID 1671188; note: potency is the fitted concentration of half-maximal effect; % is set by controls: 0 for no effect and ±100 for the full control effect; nearly all actives have a fitted effect of over 60% in size
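Inhibition is scored from Amplex Red fluorescence generated when pyruvate oxidase and HRP act on pyruvate released by GPT2. Reactions contain 10ng/uL enzyme, 250uM a-KG and 2mM L-alanine and run 30 min at room temperature.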
IP6K1 conf: human IP6K1 inhibition, confirmatory; AID 1645852; Potency, µM (series often up to 49 µM), for inactives: top-dose activity change, negative = inhibition, hits mostly inhibitors; actives 13% (n = 1,200); recombinant IP6K1 kinase, ADP-Glo luminescence, 2 h; shares compounds with IP6K1 inh; note: potency is the fitted concentration of half-maximal effect; % is set by controls: 0 for no effect and ±100 for the full control effect; nearly all actives have a fitted effect of over 65% in size
GPT2 inh cnf: confirmation of human GPT2 inhibitors. shares compounds with GPT2 inhibitor. GPT2 enzyme, coupled Amplex Red pyruvate fluorescence. Potency, µM, most hits filed as inhibitors. actives 90% (n = 95)
* hit, by the source's call; ! = not confirmed by another sample; [ ] = another dose, or the depositor's remark. In the library only some 1% were active in any assay of this set; here they are far more common. Unless noted, calls come from the whole dose curve; as a rule, active = well fitted curve in the direction sought with a large enough effect; inconclusive = small, poorly fitted or top-dose-only effect, or another doubt; inactive = no such curve, though single readings can be large; an effect the other way counts as inactive or inconclusive.

For Cc1c(Cl)c(=O)oc2cc(OP(=O)(OCCCl)OCCCl)ccc12 the results were SNCA expr inhib 11%[25.6 µM], IP6K1 inh 6, HEK293 viab 3%[23.9 µM] and GPT2 inhibitor 1%.
For O=C(CC1CCCC1)N1[C@H]2CC[C@@H]1c1cnc(-c3ccccc3)nc1C2 the results were SNCA expr inhib -16%, IP6K1 inh 4, HEK293 viab -7% and GPT2 inhibitor -1%.
For COc1nn(CSP(=S)(OC)OC)c(=O)s1 the results were SNCA expr inhib -35%, IP6K1 inh -46*, HEK293 viab inconclusive, GPT2 inhibitor inactive and IP6K1 conf 10µM*.
Screening CCOC(=O)[C@H]1CN(C(=O)c2ccc(F)cc2)[C@]2(C)C(=O)Nc3ccccc3[C@H]12 returned SNCA expr inhib -3%[25.6 µM], IP6K1 inh 6, HEK293 viab 6%[23.9 µM] and GPT2 inhibitor inactive.
For c1ccc2c(c1)Nc1ccccc1S2 the results were SNCA expr inhib 4%[25.6 µM], IP6K1 inh -16, HEK293 viab 34%[23.9 µM], GPT2 inhibitor 11µM*! and GPT2 inh cnf 2.8*.
For CC[C@H]1CN2CC[C@H]1C[C@@H]2CNC(=O)c1cccc(F)c1 the results were SNCA expr inhib 6%[87.6 µM], IP6K1 inh 1, HEK293 viab -1%[87.6 µM] and GPT2 inhibitor -2%[88.5 µM].
CCOP(=S)(OCC)Oc1ccc2c(C)c(Cl)c(=O)oc2c1 was read as SNCA expr inhib -2%[25.6 µM], IP6K1 inh -52*, HEK293 viab -16%[23.9 µM], GPT2 inhibitor -10% and IP6K1 conf 6.5µM*.
O=S(=O)(NC[C@H]1C[C@@H]2CCN1C[C@@H]2CN1CCC(Cc2ccccc2)CC1)c1ccc(Cl)cc1 was read as SNCA expr inhib -37%, IP6K1 inh -8, HEK293 viab inconclusive and GPT2 inhibitor 1%.

Assay outcomes: PubChem, National Center for Advancing Translational Sciences (NCATS)
